GAA glycogen mod – GAA glycogen-cleavage inhibition or activation; P10253; 0.38% of 300,000 active; recombinant GAA, glycogen substrate, Amplex Red glucose oxidase fluorescence; Potency, µM (titrated, usually from 76.4 µM), for the others: at the top dose activity change, negative = inhibition, actives largely listed as inhibitors;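 note: potency is the fitted concentration of half-maximal effect; 0% = full enzyme reaction and -100% = no-enzyme basal signal; the screen sought inhibitors and activators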
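Recombinant enzyme (4 nM final) with compounds titrated up to 77 uM and bovine liver glycogen (30 ug) in citrate pH 5.0, 0.01% Tween-20, 37 C 40 min. Released glucose detected by Amplex Red/glucose oxidase (Ex 573/Em 610); AC50 from Hill fits.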
GAA spleen mod – inhibits or activates alpha-glucosidase in human spleen homogenate. P10253. human spleen homogenate, 4-MU-alpha-glucoside fluorescence. Potency, µM (titrated, usually from 79.9 µM), without a hit: at the top dose activity change, negative = inhibition, usual class: inhibitors. 0.006% of 240,000 active;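 note: potency is the fitted concentration of half-maximal effect; 0% = enzyme with vehicle and -100% = no enzyme basal signal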
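Compounds were titrated against alpha-glucosidase in spleen homogenate at pH 5.0, with 1 mM 4-methylumbelliferyl substrate for 40 min at 37 C. Reactions were quenched with pH 10 NaOH/glycine and fluorescence measured.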
GLA inh pH 4.5 – alpha-galactosidase A (human) inhibition, pH 4.5 | P06280 | purified enzyme, 4-MU-alpha-Gal fluorescence, pH 4.5 | activity change, negative = inhibition, % at 105 µM | 230,000 tested, under 10 active;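 note: 0% = full activity with enzyme and -100% = basal without enzyme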
GAA inh – alpha-glucosidase (human) inhibition | P10253 | purified human GAA, 4-MU-alpha-glucoside fluorescence | Potency, µM (highest dose often 76.9 µM), for the others: at the top dose activity change, negative = inhibition, actives largely listed as inhibitors | 0.005% of 200,000 active | AID 1466;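 note: potency is the fitted concentration of half-maximal effect; plate controls were uninhibited enzyme wells for no effect and no-enzyme background for full effect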
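Human enzyme at 4 nM with 400 uM 4-methylumbelliferyl-alpha-D-pyranoside, citrate/phosphate buffer pH 5.0, 0.005% Tween-20, 20 min at room temperature. Compounds up to 77 uM. 4-MU fluorescence (Ex 365/Em 440) read after NaOH/glycine stop; AC50 from Hill fit.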
N370S GC – inhibitors or activators of N370S glucocerebrosidase for Gaucher disease; AID 2101; 0.092% of 330,000 active; Potency, µM (series often up to 59.4 µM), without a hit: at the top dose activity change, negative = inhibition, most hits filed as inhibitors; N370S GC spleen homogenate, 4MU-glucoside fluorescence; P04062;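 note: potency is the fitted concentration of half-maximal effect; 0% = full enzyme activity and -100% = no enzyme basal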
aGal spleen mod – inhibitors or activators of human alpha-galactosidase in spleen homogenate. human spleen homogenate, 4MU-alpha-Gal fluorescence, 40 min. Potency, µM (doses to about 80 µM), for the others: at the top dose activity change, negative = inhibition, hits mostly inhibitors. 0.008% of 240,000 active. AID 2107;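 note: potency is the fitted concentration of half-maximal effect; 0% = enzyme with vehicle and -100% = no enzyme basal signal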
Target sequence (P06280 32-429 limits assumed): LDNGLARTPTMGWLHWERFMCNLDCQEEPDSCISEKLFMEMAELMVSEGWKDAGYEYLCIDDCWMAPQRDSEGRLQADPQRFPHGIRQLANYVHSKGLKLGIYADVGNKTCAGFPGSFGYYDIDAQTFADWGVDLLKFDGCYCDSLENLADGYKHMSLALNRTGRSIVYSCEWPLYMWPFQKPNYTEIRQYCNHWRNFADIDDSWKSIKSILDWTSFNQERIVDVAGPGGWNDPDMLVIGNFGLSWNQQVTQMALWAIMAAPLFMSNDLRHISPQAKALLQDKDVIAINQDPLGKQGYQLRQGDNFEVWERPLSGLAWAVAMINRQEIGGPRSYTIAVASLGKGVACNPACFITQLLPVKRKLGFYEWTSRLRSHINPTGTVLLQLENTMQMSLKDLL
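Inhibition or activation of alpha-galactosidase in human spleen homogenate is scored by 4-MU fluorescence after 40 min at 37C, pH 5.0, with 1 mM substrate. AC50s come from concentration-response fitted to the Hill equation.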
Active calls of the source: *; ? = inconclusive; . = not tested or not shown; ! = a repeat was not active; [ ] = another dose, or the depositor's remark. Hits are enriched below; roughly 0.43% of the tested compounds scored in any of these assays. Calls come from the whole dose curve; as a rule, active = well fitted curve in the direction sought with a large enough effect; inconclusive = small, poorly fitted or top-dose-only effect, or another doubt; inactive = no such curve, though single readings can be large; an effect the other way counts as inactive or inconclusive.

SMILES	GAA glycogen mod	GAA spleen mod	GLA inh pH 4.5	GAA inh	N370S GC	aGal spleen mod
Cc1ccc(-c2nc3ncccn3c2Nc2ccc3c(c2)OCO3)o1	10µM*	3.5%	8.3	-1.7%	8.9%	-4.8%
CC(=O)c1ccc(N2CCN(S(=O)(=O)c3ccc4c(c3)CC(=O)N4)CC2)cc1	0.519µM*	.	.	.	-11.9%	.
CCOc1cc(/C=N/Nc2nnc(C)n2N)ccc1O	11.1µM*	.	.	.	-13.4%	.
COc1ccc(C(=O)N2CCC3(CCCN(Cc4cc(C(F)(F)F)cc(C(F)(F)F)c4)C3)CC2)cc1	.	9.9%	.	.	16.4%	-4.5%
COc1ccccc1Nc1nc(N)nc(CN2CCCCC2)n1	-10.4%	10.4%	3.0	7.0%	-1.7%	13.0%
O=C(COc1cccc(C(F)(F)F)c1)N1CCN(c2ccc(O)cc2)CC1	2µM*	-6.3%	?	-1.4%	-13.9%	-4.9%
COC(=O)C1=C(C)N(Cc2ccc(C)cc2)C(=O)/C1=C\c1ccc(O)c(OC)c1	28µM*	-4.9%	0.0	-9.5%	-26.6%	-3.1%
CSCCC(NC(=O)c1ccc([N+](=O)[O-])cc1Cl)C(=O)OC1CCCCC1=O (centres undefined)	-3.6%[76.3 µM]	.	.	.	0.3%	.
Oc1ccccc1N=Cc1c(O)ccc2ccccc12	?	-15.0%	-0.7	-11.7%	-3.7%	2.7%
COc1ccc(OC)c(NC(=O)NC2(C(F)(F)F)Oc3ccccc3O2)c1	35.5µM*	2.1%	2.5	-0.1%	7.3%	-4.2%
COc1ccc(Nc2nc3c([nH]2)c(=O)[nH]c(=O)n3C)cc1	10µM*	-4.0%	6.8	-1.5%	2.0%	3.3%
CCC(NC(=S)NC1CCCCC1)c1ccc(C(C)C)cc1 (centres undefined)	.	.	.	.	12.9%	.
N#Cc1c(/N=C/c2cc3ccccc3s2)sc2c1CCC2	-13.6%	0.2%	8.3	-7.2%	5.4%	4.1%
Cc1nn(CC(=O)N2CCCC2)c(=O)c2cc3cc(F)ccc3n12	.	.	.	.	0.7%	.
CC(=O)N1CCN(c2ccc(NCc3ccccc3)cc2)CC1	14µM*	-9.6%	-7.6	-3.0%	-21.4%	-2.2%
CCOC(=O)c1cc(-c2ccc(OC)cc2)nc2c1c(C)nn2CCC#N	-24.7%	24.3%	5.3	13.4%	11.6%	?
CCOc1ccc(Cc2nnc(SCC(=O)c3ccc(OC)cc3)o2)cc1	-7.6%	-4.8%	-0.4	-14.3%	2.9%	2.4%
CC(C)[C@H](NC(=O)OC(C)(C)C)[C@@H](O)CC(=O)C(C)(C)C	.	-4.5%[17.4 µM]	.	.	3.3%[12.8 µM]	4.1%[17.5 µM]
COc1cccc(-c2nc(NCc3ccc(OC)cc3OC)c3ccccc3n2)c1	.	11.3%	.	.	?	1.1%
C[C@@H](c1ccccc1)N1C(=O)[C@H]2[C@H]3[C@H](O)[C@H](O)C/C(=N/NC(=O)OCc4ccccc4)[C@@H]3CC[C@@H]2C1=O	.	-2.0%[17.4 µM]	.	.	-2.3%[12.8 µM]	6.2%[17.5 µM]
COc1cccc(/C=C2\SC(=S)N(C(C)C(=O)NC3C=CS(=O)(=O)C3)C2=O)c1 (centres undefined)	.	.	.	.	15.8µM*	.
CCOC(=O)C1CCN(S(=O)(=O)c2ccc3c(c2)CC(=O)N3)CC1	14.1µM*	.	.	.	-4.9%	.
CCOC(=O)Cc1csc(NC(=O)NC2(C(F)(F)F)Oc3ccc(Cl)cc3O2)n1 (centres undefined)	11.1µM*	-1.2%	-2.5	-0.8%	-9.5%	-5.4%
COc1ccccc1CNc1nc(-c2cccnc2)nc2ccccc12	.	-3.5%	.	.	?	-9.1%
Cc1cccc2cc(-c3nc4c(C)cccn4c3NCc3ccco3)c(=O)[nH]c12	18.8%	-2.5%	-4.4	-5.2%	-7.3%	-3.6%
SMILES	GAA glycogen mod	GAA spleen mod	GLA inh pH 4.5	GAA inh	N370S GC	aGal spleen mod
CC12CCC(C(=O)NNc3ccccc3)(OC1=O)C2(C)C (centres undefined)	28.2µM*	-4.0%	-1.0	5.3%	-14.8%	-0.3%
CSc1ccccc1NC(=O)CN(C)CC(=O)NCc1ccccc1	4.9%	?	12.3	0.7%	28.7%	35.5µM*
CCOc1ccccc1N1C(=O)CC(N(O)c2ccccc2)C1=O (centres undefined)	-11.9%	4.9%	-2.2	-1.0%	-9.4%	12.5%
Oc1ccc(Nc2nc3ccccc3nc2Nc2ccc(O)cc2)cc1	19.8µM*	-1.9%	-2.6	-1.4%	4.47µM*	-7.1%
COc1cccc(-n2sc3c(c2=S)-c2cc(OC)ccc2NC3(C)C)c1	39.8µM*	-6.3%	-6.7	-7.9%	1.4%	-5.6%
COc1ccc(OC)c(/C=N/Nc2nncn2/N=C/c2cc(OC)ccc2OC)c1	-8.9%	-4.5%	-12.6	1.1%	3.3%	5.1%
Cc1ccc(NS(=O)(=O)c2cc([N+](=O)[O-])ccc2NNC(=S)Nc2cc(C)ccc2C)c(C)c1	7.3%	-6.3%	-11.1	-10.9%	?	-4.4%
COc1cccc(OCC(O)CN2CCC(CN3C(=O)c4cccc5cccc(c45)C3=O)CC2)c1 (centres undefined)	1.5%	0.2%	-2.5	-7.0%	5.5%	-5.4%
Cc1ccc(-n2c(CNc3cccc(Cl)c3)n[nH]c2=S)cc1	28.2µM*	-2.4%	9.6	-3.4%	2.2%	-1.7%
Cc1nc2ncccn2c1-c1csc(Nc2ccc(O)cc2)n1	22.4µM*	0.2%	-2.7	-4.1%	-2.3%	-1.4%
O=C(O)c1ccccc1C(=O)NNc1ccc(Cl)cc1	11.2µM*	-8.4%	9.6	3.2%	-7.7%	-6.3%
Cc1ccc([N+](=O)[O-])cc1-c1[nH]c(-c2ccc(O)c(O)c2)nc1-c1ccccc1	14.1µM*	0.8%	6.7	-14.1%	?	3.8%
Nc1cccc2c(=O)[nH]ccc12	.	1.8%	.	.	0.3%	15.0%
CC12CCC(C(=O)NNc3ccc([N+](=O)[O-])cc3)(OC1=O)C2(C)C (centres undefined)	?	-4.3%	-14.2	.	-16.4%	-4.2%
COc1ccc2[nH]cc(CCNc3nc(-c4cccnc4)nc4ccccc34)c2c1	.	-3.7%	.	.	12.6µM*	-14.1%
O=[N+]([O-])c1cccc(CN2C(COCc3ccccc3)CCC=CS2(=O)=O)c1 (centres undefined)	.	5.1%	.	.	5.3%	7.3%
O=C1CCCC/C1=C\Nc1ccc(O)cc1	8.84µM*	-4.6%	4.6	-14.4%	?	3.9%
Cc1cc(O)ccc1Nc1nc(-c2cccs2)cs1	31.6µM*	-1.8%	-1.5	2.8%	-10.1%	-15.8%
Cc1cc(NC(=O)COC(=O)CCNS(=O)(=O)c2ccccc2)n(-c2ccccc2)n1	.	.	.	.	-1.7%	.
O=C(NNC(=S)Nc1ccc(Br)cc1)c1cccnc1	50.1µM*	.	.	.	-5.1%	.
CCCCn1c(C)cc2cc(O)ccc21	31.6µM*	-4.5%	-5.5	0.8%	-1.6%	-5.0%
Cc1cc(Nc2ccc(Cl)cc2)n(-c2ccccc2)n1	?	14.9%	-1.2	-3.0%	12.6%	13.5%
C=CCn1c(-c2csc(-c3ccccc3)n2)n[nH]c1=S	-7.4%	5.9%	1.7	-1.5%	3.7%	6.7%

Screening results deposited in PubChem by National Center for Advancing Translational Sciences (NCATS).
